According to PubChem BioAssay (NCI):
About 83,000 compounds went through this panel and 20% of them were active in at least one assay; those are over-represented in the sample as a whole.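 Values shown are percent growth following 48 h exposure of cells in 96-well plates to a single concentration of compound; below 10 was considered active.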 The source made the active and inactive calls.

Test system: SW-620 colon
Assay: NCI-60 one-dose screen, 48 h (100 = growth as untreated, 0 = no growth, -100 = all killed)
Details: 10 µM unless noted

| Structure (SMILES) | growth |
| --- | --- |
| Cc1c(C(=O)C(SC(=S)N2CCOCC2)SC(=S)N2CCOCC2)nnn1-c1ccc([N+](=O)[O-])cc1 | 100% (inactive) |
| CC(=O)Cc1nsc(NC(=O)c2cc(-c3cc(Cl)ccc3Cl)oc2C)n1 | 107% (inactive) |
| COc1cc2ncnc(Nc3ccc(S(=O)(=O)Nc4cc(C)on4)cc3)c2cc1OCCCN1CCOCC1 | 106% (inactive) |
| O=C(c1ccc(F)cc1)C1CCN(CCn2c(=O)[nH]c3ccccc3c2=O)CC1 | 102% (inactive) |
| C=CCNc1ccc2c3c(cccc13)C(=O)N(CC=C)C2=O | 108% (inactive) |
| COC(CCP(=O)(c1ccccc1)c1ccccc1)(C(=O)c1ccccc1)c1ccccc1 (centres undefined) | 76% (inactive) |
| COc1cc2c(c(OC)c1OC)C(=O)CC(c1cccc(C(=O)Nc3ccc(Br)cc3)c1)O2 (centres undefined) | 85.8% (inactive) |
| COc1cc(-c2ccc(-c3ccc(C(=N)N)s3)s2)cc(OC)c1OC | -15.5% (active) |
| [2H]C([2H])([2H])Oc1ccc(/C=C/C(=O)/C=C(/C=C/c2ccc(OC([2H])([2H])[2H])c(OC([2H])([2H])[2H])c2OC([2H])([2H])[2H])OB(F)F)c(OC([2H])([2H])[2H])c1OC([2H])([2H])[2H] | 18.4% (inactive) |
| O=C(O)c1nn(-c2ccc(Cl)cc2)nc1N1CCCC1 | 90.6% (inactive) |
| COCCn1cc(-c2nc(-c3cc4cccnc4n3C)cs2)c2cc(OC)ccc21 | 77.1% (inactive) |
| CCOc1cc(\C=N/N=C(N)/C(N)=N\N=C/c2ccc(O)c(OCC)c2)ccc1O | 108% (inactive) |
| CC(C)=CCC[C@](C)(O)C1CC[C@]2(C)[C@@H]1CC[C@@H]1[C@@]3(C)CC/C(=N\OCCC#N)C(C)(C)[C@@H]3CC[C@]12C (some centres undefined) | 78.8% (inactive) |
| CCCc1cc(CCC)n2nc(N)nc2n1 | 109% (inactive) |
| CC(CN)[C@@H]1CC[C@]2(CO)CC[C@]3(C)[C@H](CC[C@@H]4[C@@]5(C)CCC(NCCO)C(C)(C)[C@@H]5CC[C@]43C)[C@@H]12 (some centres undefined) | -60.9% (active) |
| COc1cccc(C(=O)Nc2cccc(NC(=O)c3ccccn3)c2)c1 | 109% (inactive) |
| Cc1ccc(S(=O)(=O)c2nc(-c3ccccc3)oc2S(C)=O)cc1 (centres undefined) | -55.4% (active) |
| O=[N+]([O-])c1ccc(Oc2cccc3c(Oc4ccc([N+](=O)[O-])cc4[N+](=O)[O-])cccc23)c([N+](=O)[O-])c1 | 87.8% (inactive) |
| CC1(C)CC(=O)C2=C(C1)OC(C(=O)c1ccccc1)C2c1cccc(Oc2ccccc2)c1 (centres undefined) | 54.2% (inactive) |
| Cn1cc(-c2nc(-c3c[nH]c4c(Cl)nccc34)cs2)c2ccccc21 | 99.4% (inactive) |

| Structure (SMILES) | growth |
| --- | --- |
| CCCCCN(CCCCC)CC(O)c1c(Cl)ccc2ccccc12 (centres undefined) | 46.1% (inactive) |
| COc1cccc2cc(N(C)c3ncnc4ccccc34)ccc12 | 20.5% (inactive) |
| CN1C(=O)N(C)C2C1NN=c1s/c(=C\c3ccccc3F)c(=O)n12 (centres undefined) | 18.8% (inactive) |
| C#Cc1ccc(NC(=O)Cc2ccc(/C=C/C(=O)c3nccn3C)cc2)cc1 | 15.8% (inactive) |
| O=C1C2C(c3cccs3)C=C(c3ccc(Cl)cc3)N2C(=S)N1c1ccccc1 (centres undefined) | 102% (inactive) |
| Cc1cc2nc(C(Cl)Cl)nc(-c3ccccc3)n2n1 | 29.6% (inactive) |
| O=C(NS(=O)(=O)c1ccccc1)n1cc(-c2ccncc2)c(-c2cc(O)cc(Cl)c2)n1 | 123% (inactive) |
| CCOC(=O)c1cc(C(=O)c2cc(OC)cc(OC)c2)n2ncccc12 | 18.4% (inactive) |
| CC1=C2[C@@H](CC1)[C@]1(C)O[C@@](C(C)C)(C[C@H]1OC(=O)CO)[C@H]2OC(=O)CCCc1ccccc1 | 77.3% (inactive) |
| O=C1/C(=C/c2cccc(Br)c2)COc2ccc(O)c(O)c21 | -25.1% (active) |
| Nc1nc(N)c2c(n1)NC(c1cccc(Nc3ccnc4cc(C(F)(F)F)ccc34)c1)CC(c1ccc(Cl)cc1)=N2 (centres undefined) | 25.6% (inactive) |
| COc1ccc2c(c1)c(-c1nc(-c3cn(C)c4ccncc34)cs1)cn2C | -77.5% (active) |
| Cc1[nH]c(C(=O)Nc2ccc(C(N)=O)cc2OC(C)C)c(Cl)c1Cl | 105% (inactive) |
| COc1cc2nc3cc([N+](=O)[O-])ccc3c(NCCCNCCO)c2cc1OC | -25% (active) |
| CC1OC(C(=O)N2CCN(CCO)CC2)CC1COC1CCCCC1 (centres undefined) | 101% [50 µM] (inactive) |
| CC(C)(C)CC(C)(C)Nc1c(-c2c(O)c3ccccc3oc2=O)nc2sccn12 | 96.9% (inactive) |
| O=C1NCCS(=O)(=O)/C1=C\C=C\c1cccc(C(F)(F)F)c1 | 28.3% (inactive) |
| COC(=O)c1cc(-c2ccc(OC)c(OC)c2)[nH]c1N/N=C/c1c(Cl)cccc1Cl | 21.3% (inactive) |
| Oc1cccc(-c2nc(-c3n[nH]c(=S)n3-c3ccccc3)cc3c2[nH]c2ccccc23)c1 | 20% (inactive) |
